The results in this text go back to the supplement of paper PMC4840960.

The test system of assay [1] is E18 rat cortical neuron-glia co-culture. The assay can be described thus: fiber score / MBP score (myelination specific beyond OL differentiation) (ratio); higher = more myelination-specific MBP alignment. To be noted: treatment time: 8 days (DIV5-DIV13). In short, it runs like this:
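The measure is the ratio of fiber score to MBP score, where fiber score is continuous MBP fiber length per Olig2+ nucleus and MBP score is thresholded MBP area × intensity per Olig2+ nucleus. Primary E18 rat cortical co-cultures received library compounds at 1 or 5 µM in myelination medium from DIV5 to DIV13, then were fixed in 4 % paraformaldehyde and stained for MBP, Olig2 and DAPI before analysis of four 10X fields per well in duplicate wells.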

For assay [2] the test system is unchanged. As to the kind of experiment: myelination (MBP fiber length per Olig2+ nucleus), % of 1 µM DAPT response (DMSO = 0) (% of DAPT); higher = more myelination, active = 50 or more. To be noted: treatment time: 8 days (DIV5-DIV13). In short, it runs like this:
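The myelination value was the continuous straight MBP fiber length per Olig2+ nucleus, scaled between 0.1 % DMSO (0) and a 1 µM positive control (100). It was measured in primary E18 rat cortical co-cultures treated with library compounds at 1 or 5 µM in myelination medium from DIV5 through DIV13. Cells were fixed in 4 % paraformaldehyde and stained for MBP, Olig2 and DAPI, and four 10X fields per well were imaged in duplicate wells.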

`COc1cc2nc(N(C)CCCNC(=O)C3CCCO3)nc(N)c2cc1OC` (configuration not stated) [Alfuzosin]: the results for the “fiber score / MBP score” value in assay [1] (1 µM) and in assay [1] (5 µM) were 0.472 and 0.636, respectively. Also, the myelination was -57.9 (inactive) in assay [2] (1 µM) and -36.4 (inactive) in assay [2] (5 µM).

With `CC(C)[N+](C)(CCOC(=O)C1c2ccccc2Oc2ccccc21)C(C)C` [Propantheline], the “fiber score / MBP score” value in assay [1] (1 µM) stood at 0.889; in assay [1] (5 µM), 0.949. For the same compound, the myelination was -4.45 (inactive) in assay [2] (1 µM) and 3.32 (inactive) in assay [2] (5 µM).

`CC(c1cc2ccccc2s1)N(O)C(N)=O` (configuration not stated) [Zileuton]: the “fiber score / MBP score” value turned out to be 0.599 in assay [1] (1 µM) and 0.628 in assay [1] (5 µM). For the same compound, the myelination was -6.73 (inactive) in assay [2] (1 µM) and -19.1 (inactive) in assay [2] (5 µM).

`O=C(c1ccc(F)cc1)C1CCN(CCn2c(=S)[nH]c3ccccc3c2=O)CC1` [Altanserin]: the “fiber score / MBP score” value in assay [1] (1 µM) is 0.994; in assay [1] (5 µM), 0.605. Also, the myelination in assay [2] (1 µM) is 0.872 (inactive); in assay [2] (5 µM) it was -16.1 (inactive).

Regarding `CN(C)[C@@H]1C(O)=C(C(N)=O)C(=O)[C@@]2(O)C(O)=C3C(=O)c4c(O)cccc4C[C@H]3C[C@@H]12` [Sancycline], the entries for the “fiber score / MBP score” value in assay [1] (1 µM) and in assay [1] (5 µM) were 0.961 and 0.714, respectively. In addition, the results for the myelination in assay [2] (1 µM) and in assay [2] (5 µM) were -12.5 (inactive) and -15 (inactive), respectively.

With `CO/N=C(\C(=O)N[C@@H]1C(=O)N2C(C(=O)O)=C(COC(C)=O)CS[C@H]12)c1csc(N)n1` [Cefotaxime], the “fiber score / MBP score” value in assay [1] (1 µM) was determined as 0.651; in assay [1] (5 µM) it was 0.671. Moreover, the myelination in assay [2] (1 µM) was -9.49 (inactive); in assay [2] (5 µM), -10.3 (inactive).

On to `CC(C)[N+]1(C)[C@@H]2CC[C@H]1C[C@@H](OC(=O)C(CO)c1ccccc1)C2` (some centres not stated) [Ipratropium], for which the “fiber score / MBP score” value amounted to 0.783 in assay [1] (1 µM) and 1.52 in assay [1] (5 µM). Moreover, the myelination was 0.204 (inactive) in assay [2] (1 µM) and 32.8 (inactive) in assay [2] (5 µM).

With `CCc1ccc(CCOc2ccc(CC3SC(=O)NC3=O)cc2)nc1` (configuration not stated) [Pioglitazone], the “fiber score / MBP score” value in assay [1] (1 µM) stood at 0.868; in assay [1] (5 µM), 0.501. Moreover, the myelination in assay [2] (1 µM) is -2.52 (inactive); in assay [2] (5 µM) it was -17.1 (inactive).

As to `CC1(C)O[C@@H]2C[C@H]3[C@@H]4C[C@H](F)C5=CC(=O)C=C[C@]5(C)[C@@]4(F)[C@@H](O)C[C@]3(C)[C@]2(C(=O)CO)O1` [Fluocinolone Acetonide], the “fiber score / MBP score” value stood at 1.4 in assay [1] (1 µM) and 0.825 in assay [1] (5 µM). In addition, the myelination in assay [2] (1 µM) is 22.3 (inactive); in assay [2] (5 µM) it was 6.47 (inactive).

Regarding `CO/N=C(\C(=O)N[C@@H]1C(=O)N2C(C(=O)O)=C(COC(N)=O)CS[C@H]12)c1ccco1` [Cefuroxime], the “fiber score / MBP score” value in assay [1] (1 µM) was 0.749; in assay [1] (5 µM), 0.663. Besides, the values for the myelination in assay [2] (1 µM) and in assay [2] (5 µM) were -44.2 (inactive) and -51.7 (inactive), respectively.

Take `CC(=O)SCC(Cc1ccccc1)C(=O)NCC(=O)OCc1ccccc1` (configuration not stated) [Racecadotril]: the “fiber score / MBP score” value in assay [1] (1 µM) amounted to 0.715; in assay [1] (5 µM), 0.943. For the same compound, the myelination in assay [2] (1 µM) was -48.7 (inactive); in assay [2] (5 µM) it was -8.19 (inactive).

Turning to `COc1ccccc1OCCNCC(O)COc1cccc2[nH]c3ccccc3c12` (configuration not stated) [Carvedilol], the entries for the “fiber score / MBP score” value in assay [1] (1 µM) and in assay [1] (5 µM) were 0.762 and 0.794, respectively. In addition, the myelination was -38.4 (inactive) in assay [2] (1 µM) and -16.8 (inactive) in assay [2] (5 µM).

Take `CCOc1cc(CC(=O)N[C@@H](CC(C)C)c2ccccc2N2CCCCC2)ccc1C(=O)O` [Repaglinide]: the “fiber score / MBP score” value amounted to 0.81 in assay [1] (1 µM) and 1.19 in assay [1] (5 µM). The myelination in assay [2] (1 µM) was -8.93 (inactive); in assay [2] (5 µM), 2.54 (inactive).

On to `COc1ccc(CC(C)NCC(O)c2ccc(O)c(NC=O)c2)cc1` (configuration not stated) [Formoterol], for which the results for the “fiber score / MBP score” value in assay [1] (1 µM) and in assay [1] (5 µM) were 0.702 and 0.726, respectively. For the same compound, the figures for the myelination in assay [2] (1 µM) and in assay [2] (5 µM) were -12.6 (inactive) and -14.5 (inactive), respectively.

Turning to `CC(=O)NS(=O)(=O)c1ccc(N)cc1` [Sulfacetamide], the “fiber score / MBP score” value was determined as 0.746 in assay [1] (1 µM) and 1.2 in assay [1] (5 µM). The myelination was -10.6 (inactive) in assay [2] (1 µM) and 1.76 (inactive) in assay [2] (5 µM).

As to `Nc1c2c(nc3c1CCC3)CCCC2` [Amiridine], the results for the “fiber score / MBP score” value in assay [1] (1 µM) and in assay [1] (5 µM) were 0.702 and 0.8, respectively. Further, the figures for the myelination in assay [2] (1 µM) and in assay [2] (5 µM) were -26.8 (inactive) and -17.6 (inactive), respectively.

Consider `CSc1nc2cc(Cl)c(Oc3cccc(Cl)c3Cl)cc2[nH]1` [Triclabendazole], for which the “fiber score / MBP score” value in assay [1] (1 µM) was determined as 0.682; in assay [1] (5 µM), 0.685. The values for the myelination in assay [2] (1 µM) and in assay [2] (5 µM) were -23.9 (inactive) and -18.7 (inactive), respectively.

Consider `NS(=O)(=O)c1cc(C(=O)O)c(NCc2ccco2)cc1Cl` [Furosemide], for which the “fiber score / MBP score” value in assay [1] (1 µM) is 0.894; in assay [1] (5 µM), 0.97. Further, the myelination was -9.91 (inactive) in assay [2] (1 µM) and -6.31 (inactive) in assay [2] (5 µM).

`OC(CCN1CCCC1)(c1ccccc1)C1CCCCC1` (configuration not stated) [Procyclidine]: the “fiber score / MBP score” value in assay [1] (1 µM) was 1.03; in assay [1] (5 µM), 1.05. For the same compound, the myelination in assay [2] (1 µM) is -4.99 (inactive); in assay [2] (5 µM), 11.6 (inactive).

As to `CNCCCCOc1ccccc1Cc1ccccc1` [Bifemelane], the “fiber score / MBP score” value turned out to be 0.512 in assay [1] (1 µM) and 0.543 in assay [1] (5 µM). Further, the myelination in assay [2] (1 µM) is -39.7 (inactive); in assay [2] (5 µM) it was -28.5 (inactive).

As to `CCOC(=O)C1=C(C)NC(C)=C(C(=O)OC)C1c1cccc([N+](=O)[O-])c1` (configuration not stated) [Nitrendipine], the “fiber score / MBP score” value in assay [1] (1 µM) is 0.92; in assay [1] (5 µM), 1.09. Besides, the myelination was -7.81 (inactive) in assay [2] (1 µM) and 1.09 (inactive) in assay [2] (5 µM).

`CC(C)NCC(O)c1cc(O)cc(O)c1` (configuration not stated) [Metaproterenol]: the “fiber score / MBP score” value in assay [1] (1 µM) is 0.313; in assay [1] (5 µM), 0.371. In addition, the values for the myelination in assay [2] (1 µM) and in assay [2] (5 µM) were -16.5 (inactive) and -14.3 (inactive), respectively.

Consider `CN(C)[C@@H]1C(O)=C(C(N)=O)C(=O)[C@@]2(O)C(O)=C3C(=O)c4c(O)cccc4[C@@](C)(O)[C@H]3[C@H](O)[C@@H]12` [Oxytetracycline], for which the “fiber score / MBP score” value was 0.993 in assay [1] (1 µM) and 0.668 in assay [1] (5 µM). In addition, the myelination was -5.3 (inactive) in assay [2] (1 µM) and -10.5 (inactive) in assay [2] (5 µM).
